Screening data from PubChem BioAssay.
AMA1-RON2 inh = qHTS for Inhibitors of AMA1-RON; Towards Development of Antimalarial Drug Lead: Primary Screen. Plasmodium falciparum AMA1 (3D7) - RON2 peptide interaction. AlphaScreen AMA1-biotinylated RON2 peptide binding. Potency, µM (top dose mostly 58.2 µM), inactives show top-dose activity change, negative = inhibition, actives largely listed as inhibitors. 0.2% of 360,000 active. AID 720542, 2013;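 further: 0% = vehicle wells and -100% = peptide control; nearly all actives have a fitted effect of over 45% in size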
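AMA1 (3D7) with his tag at 25 nM final met compounds first, then biotinylated RON2 peptide at 25 nM; detection used donor plus acceptor beads, 10 µg/mL apiece, read by AlphaScreen after 30 min at room temperature.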
Pf growth 48h = Primary qHTS for delayed death inhibitors of the malarial parasite plastid, 48 hour incubation; P. falciparum luciferase growth in erythrocytes, 48 h; Potency, µM (titrated, usually from 28.7 µM), for inactives: at the top dose activity change, negative = inhibition, usual class: inhibitors; 5.9% of 310,000 active; AID 504832, 2011
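Parasite viability was followed by luminescence of a genomically integrated firefly luciferase. Cultures held 0.1% parasitemia at 2% hematocrit (final), incubated under 5% CO2 at 37 C.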
HCV inhibitor = qHTS Assay for Inhibitors of Hepatitis C Virus (HCV); Huh7.5.1 HCVcc-Cre infection, luciferase reporter, 44 h; Potency, µM (highest dose often 41.8 µM), inactives show top-dose activity change, negative = inhibition, most hits filed as inhibitors; 3.4% of 340,000 active; AID 651820, 2012
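Luciferase read-out (15 sec integration) after a 15 min room-temperature substrate step quantifies HCVcc-Cre infection. Cells, 1,000 per well, had compound added 4 h post-plating, then virus at ~0.5 moi, and were cultured 44 h.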
Pf growth 96h = Primary qHTS for delayed death inhibitors of the malarial parasite plastid, 96 hour incubation | P. falciparum luciferase reporter growth, 96 h | Potency, µM (titrated, usually from 28.7 µM), inactives show at the highest dose activity change, negative = inhibition, usual class: inhibitors | 6.9% of 320,000 active | AID 504834, 2011
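Luminescence readout: decreased luciferase signal marks inhibited growth of reporter-expressing P. falciparum in infected red cells (2% hematocrit, 0.05% parasitemia final), exposed to compound two generations (96 h, 37 C, 5% CO2).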
An asterisk follows results filed as active; [ ] = remark or other dose. This is a sample that favours compounds with a hit; in the whole collection about 11% have one here. The call rests on the fitted dose curve; in most records, active means well fitted curve in the direction sought with a large enough effect; inconclusive means small, poorly fitted or top-dose-only effect, or another doubt; inactive means no such curve, though single readings can be large; an effect the other way counts as inactive or inconclusive. Unless noted, on the % scale 0 is the no-effect control and ±100 the full control effect; potency means the concentration at half of the fitted maximal effect.

For CO[C@H]1[C@H](O[C@H]2O[C@@H](C)[C@@H](O[C@@H]3C[C@](C)(O)[C@H](O)[C@H](C)O3)[C@@H](N(C)C)[C@@H]2O)[C@@H](CC=O)C[C@@H](C)[C@@H](O[C@H]2CC[C@H](N(C)C)[C@H](C)O2)/C=C\C=C/C[C@@H](C)OC(=O)C[C@H]1O the results were Pf growth 48h -7%[12.8 µM] and Pf growth 96h 2µM*.
For C/C(=N\NC(N)=S)c1ccc(-n2ccnc2)cc1 the results were AMA1-RON2 inh 94%, Pf growth 48h inconclusive, HCV inhibitor inconclusive and Pf growth 96h inconclusive.
`CCCN(CCC)C(=O)c1cn(CC)c2ccc(S(=O)(=O)N3CCCCC3)cc2c1=O` gave AMA1-RON2 inh 0%, Pf growth 48h inconclusive, HCV inhibitor -3% and Pf growth 96h inconclusive.
`COc1ccccc1C(NC(=O)CC(C)C)c1c(O)ccc2ccccc12` (stereo not given) gave AMA1-RON2 inh 1%, Pf growth 48h inconclusive, HCV inhibitor -2% and Pf growth 96h -5%.
For O=C(CSc1nc2nn(-c3ccccc3)c(=O)c-2c2n1CCCCC2)c1ccc(O)c(O)c1 the results were AMA1-RON2 inh -15%[11.6 µM], Pf growth 48h 9.3µM*, HCV inhibitor inconclusive and Pf growth 96h inconclusive.
Screening CCc1nnc(NC(=O)CSc2ncnc3c2cnn3-c2ccc(OC)cc2)s1 returned AMA1-RON2 inh 16%, Pf growth 48h 57%, HCV inhibitor -12% and Pf growth 96h 0.0037µM*.
`Cc1ccc(-c2nc(NC(=O)c3nn(C)cc3[N+](=O)[O-])sc2C)cc1` gave AMA1-RON2 inh -1%, Pf growth 48h 9% and HCV inhibitor 4.5µM*.
`CCC(=O)N1CCN(c2cc3c(cc2F)c(=O)c(C(=O)O)cn3CC)CC1` gave AMA1-RON2 inh -18% and HCV inhibitor 7%.
Screening N#Cc1nc(COc2ccccc2)oc1N1CCC(Cc2ccccc2)CC1 returned AMA1-RON2 inh inconclusive, Pf growth 48h 9.3µM*, HCV inhibitor -26% and Pf growth 96h -1%.
Cc1ccc(/C(O)=C2/C(=O)C(=O)N(CC(=O)O)C2c2ccc([N+](=O)[O-])cc2)cc1 (stereo not given) was read as AMA1-RON2 inh 10%, Pf growth 48h 3%, HCV inhibitor 5% and Pf growth 96h inconclusive.
Screening COc1ccc(Cl)cc1NC(=O)CSc1nc2ccsc2c(=O)n1CC1CCC(C(=O)O)CC1 (stereo not given) returned AMA1-RON2 inh 0%, Pf growth 48h inconclusive, HCV inhibitor 21% and Pf growth 96h -1%.
Screening CCc1ccccc1NC(=O)C1CCCN(S(=O)(=O)c2ccc3c(c2)CC(C)N3C(C)=O)C1 (stereo not given) returned AMA1-RON2 inh 2%, Pf growth 48h inconclusive, HCV inhibitor inconclusive and Pf growth 96h 13µM*.
`CC(=O)N1CCOc2ccc(S(=O)(=O)N(C)c3ccc(C)cc3)cc21` gave AMA1-RON2 inh 7%, Pf growth 48h -5%, HCV inhibitor 10% and Pf growth 96h 62%.
O=C(C1=C[C@@H](c2ccc(Br)cc2)C[C@@H](OCCCCO)O1)N1CCN(Cc2ccccc2)CC1 was read as AMA1-RON2 inh -10%, Pf growth 48h 8.3µM*, HCV inhibitor -4% and Pf growth 96h 12µM*.
Screening Cc1ccc(C(=O)NCC(C)(C)O)cc1 returned AMA1-RON2 inh -28%, Pf growth 48h inconclusive, HCV inhibitor 13% and Pf growth 96h inconclusive.
`COc1cccc(NC(=O)CN(C)C(=O)c2oc3c(ccc4ccccc43)c2C)c1` gave AMA1-RON2 inh -13%, Pf growth 48h 0.26µM*, HCV inhibitor 0% and Pf growth 96h 0.23µM*.
For CCCOCc1ccc(O)c2ncccc12 the results were AMA1-RON2 inh -60%, Pf growth 48h 12µM*, HCV inhibitor 5.6µM* and Pf growth 96h 4.7µM*.
CCN(CC)C(=O)CSc1nc2c(c(-c3cccnc3)c1C#N)CCCC2 was read as AMA1-RON2 inh -22%, Pf growth 48h -17%, HCV inhibitor -16% and Pf growth 96h 7%.
`Cn1ccc2c(-c3cccnc3)cc3c(c21)C1CCC3O1` (stereo not given) gave AMA1-RON2 inh 0%.
For CCc1nnc(NC(=O)CSc2nnc(-c3cc4ccccc4cc3O)n2CC)s1 the results were AMA1-RON2 inh 1%, Pf growth 48h -5%, HCV inhibitor -5% and Pf growth 96h -25%.
`CCCN(CCC)c1nc2ccccc2n2c(C)nnc12` gave AMA1-RON2 inh -16%, Pf growth 48h 0%, HCV inhibitor 3.2µM* and Pf growth 96h -22%[5.75 µM].
